SENP7 block = inhibitors of human SENP7 protease; Q9BQF6; recombinant SENP7, Z-RLRGG-aminoluciferin luminescence, 40 min; inhibition, % at 5 µM; hit rate 1.5% among 330,000;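 active means inhibition above about 50% at the single test dose, limit read from the data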;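 further: plate controls were DMSO with enzyme for no effect and no enzyme buffer wells for full effect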
TRAIL sens C8 = sensitizes caspase-8 expressing cells to TRAIL; NB7+C8 cells + TRAIL, ATPlite viability luminescence; inhibition (viability loss, TRAIL sensitization), % at 10 µM; hit rate 1% among 360,000; AID 624354;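 active means compounds causing at least 50% loss of cell viability in the single-dose screen, relative to plate controls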
PPC-1+TRAIL kill = kills PPC-1 cancer cells in the presence of TRAIL; PPC-1 cells + TRAIL, ATPLite viability luminescence; cell killing (% activity), % at 4 µM or 5 µM; hit rate 0.41% among 220,000; AID 1443;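 active means cell killing above 50% in the first pass at 4 µM, then a duplicate retest at 5 µM averaging 50% or more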;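 further: plate controls were cells with TRAIL plus DMSO for no effect and medium-only wells lacking cells for full effect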
SENP8 block-1 = inhibitors of human SENP8 protease; Q96LD8; purified SENP8, Z-RLRGG-aminoluciferin cleavage, luminescence; inhibition, % at 10 µM; hit rate 1.2% among 330,000; AID 2540; in the data active means inhibition above about 50%
Target sequence (Q96LD8 whole entry, looked up): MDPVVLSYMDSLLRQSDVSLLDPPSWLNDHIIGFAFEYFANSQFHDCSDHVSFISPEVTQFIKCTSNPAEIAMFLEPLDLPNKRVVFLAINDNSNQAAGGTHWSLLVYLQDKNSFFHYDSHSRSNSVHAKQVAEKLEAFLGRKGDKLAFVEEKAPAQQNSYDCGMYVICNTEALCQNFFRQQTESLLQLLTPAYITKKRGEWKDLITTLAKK
SENP6 block = blocks the human protease SENP6; inhibition, % at 10 µM; Q9GZR1; hit rate 1.8% among 330,000; Recombinant SENP6 catalytic domain, aminoluciferin luminescence;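 active means inhibition above about 50% at the single tested dose, limit read from the data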;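 further: plate controls were DMSO wells with enzyme for no effect and DMSO wells lacking enzyme for full effect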
SENP8 block-2 = blocks human SENP8 cleavage of Nedd8 substrate; recombinant SENP8, Nedd8 substrate fluorescence; inhibition, % at 20 µM; hit rate 0.64% among 360,000; AID 602440; in the data active means inhibition mostly above about 40%, no sharp cut-off; inactive means mostly below about 27%
PPC-1 tox = kills PPC-1 cells; shares compounds with PPC-1+TRAIL kill; PPC-1 viability, ATPlite luminescence, overnight; cytotoxicity, % at 5 µM; hit rate 50% among 1,200;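 active means reconfirmed compounds whose average cytotoxicity reaches 50% or more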;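 further: 0% = DMSO-treated cells and 100% = wells holding medium but no cells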
* hit, by the source's call; x = not tested or not shown. Only some compounds are listed: those with a hit (about 3% of all), similar ones and a draw of the others.

SMILES	SENP7 block	TRAIL sens C8	PPC-1+TRAIL kill	SENP8 block-1	SENP6 block	SENP8 block-2	PPC-1 tox
CCOc1ccc(-c2cc(C(=O)N3CCN(c4ccccn4)CC3)c3ccccc3n2)cc1	3	89*	81*	-2	-1	-280	82*
CCN(CC)CCNC(=O)c1ccc2c(c1NCCO)C(=O)c1ccccc1C2=O	37	95*	33	24	37	88*	27
COC(=O)[C@H](CCSC)NC(=O)N1CCC(C)CC1	-3	-12	-5	0	0	22	-2
COc1ccc2nc(NC(=O)c3ccccc3[N+](=O)[O-])sc2c1	-1	-10	x	1	12	15	x
CC(=O)c1cccc(S(=O)(=O)N2CCC(C(=O)Nc3cccc(C(=O)NC4CC4)c3)CC2)c1	-1	19	x	7	-7	8	x
CCCCN(CC)C(=O)c1cc2cc3ccc(OC)cc3nc2o1	22	0	-6	4	-25	-304	x
CCCCn1c(N)c(N(Cc2ccccc2)C(=O)COc2ccccc2F)c(=O)[nH]c1=O	-12	-16	x	-5	0	8	x
Cc1nc2ccc(S(=O)(=O)Nc3ccc(-c4nc5cccnc5s4)cc3)cc2s1	7	3	0	4	9	-417	x
COc1ccc(-c2nsc(SCC(=O)Nc3cc(C)on3)n2)cc1	2	5	17	0	-8	-6	x
C/C(=N\N1C(=O)c2ccccc2NC1c1ccccc1)c1ccccc1O (centres undefined)	-15	70*	48	-11	-27	4	42
CCN(CC)C(=O)C(Sc1ccccc1)c1ccccc1 (centres undefined)	8	-4	0	4	1	3	2
CC(=O)Nc1nc(C)c(C(C)=O)s1	-10	26	-3	-8	-5	10	x
Cc1nn(-c2ccccc2)c(C)c1/C=N\N1CCN(c2ccc(Cl)cc2)CC1	7	10	1	-8	-12	21	3
C#CC(=O)N(c1cc(OC)ccc1OC)C(C(=O)NC1CCCC1)c1cccs1 (centres undefined)	-2	91*	98*	-8	-12	14	98*
CCc1ccc(C(=O)COC(=O)c2cccc(N3C(=O)c4c(C)nc5ccccc5c4C3=O)c2)cc1	-2	73*	72*	-1	3	13	72*
COc1ccc(S(=O)(=O)Nc2ccc(O)c3ccccc23)cc1	24	19	16	9	33	-2	4
COC(=O)c1sc(NC(=S)NC(=O)c2ccccc2)nc1C	12	49	-2	8	37	18	x
Cc1ccccc1C(=O)N(C)[C@H]1C[C@H]2c3[nH]c4ccccc4c3CCN2C[C@H]1[C@H](C)O	x	0	x	x	x	-347	x
COc1ccc(CCNC(=O)CSc2nnc3ccccn23)cc1	4	-1	-22	1	-31	-10	x
NC(=O)c1c(NC(=O)COC(=O)c2ccc(S(=O)(=O)Nc3ccccc3)cc2)sc2c1CCCC2	-4	14	11	-4	10	-19	x
COc1ccccc1C(=O)CSc1nccn1C	1	6	x	-4	-10	7	x
CCOc1ccc(C2C(C#N)=C(N)SC(N)=C2C#N)cc1OCC	-5	18	5	-8	-11	-86	9
COc1ccc(CC(=O)Nc2cc(F)ccc2F)cc1S(=O)(=O)N1CCOCC1	x	-3	x	x	x	16	x
CCOC(=O)CNc1c(-c2ccc(O)cc2)nc2ccc(Cl)cn12	-3	4	-10	8	14	-269	-14
CCOc1ccc(CCNC(=O)Cn2ncn3nc(-c4ccc(OC)cc4)cc3c2=O)cc1	1	14	x	-1	-8	-19	x
SMILES	SENP7 block	TRAIL sens C8	PPC-1+TRAIL kill	SENP8 block-1	SENP6 block	SENP8 block-2	PPC-1 tox
CCc1c(C)n2nc(C)cc2[nH]c1=O	2	-19	14	-1	4	-23	12
C[C@H]1O[C@@H](O[C@H]2[C@@H](O)C[C@H](O[C@H]3[C@@H](O)C[C@H](O[C@H]4CC[C@@]5(C)[C@H](CC[C@@H]6[C@@H]5C[C@@H](O)[C@]5(C)[C@@H](C7=CC(=O)OC7)CC[C@]65O)C4)O[C@@H]3C)O[C@@H]2C)C[C@H](O)[C@@H]1O	-1	42	65*	3	-3	13	72*
Cc1ccc(-n2c(-c3ccccc3)c[n+]3c2CCc2ccccc2-3)c(C)c1	-10	37	25	-9	-23	-17	23
Cc1ccccc1C(=O)Nc1ccc(C(=O)N/N=C/c2ccncc2)cc1	-4	3	x	4	-11	4	x
CCCOC(=O)c1ccc(NC(=O)c2ccccc2OC)cc1	-3	-2	5	-3	-27	2	x
N#Cc1cccnc1N1CCN(C(=O)c2cccc3c2C(=O)c2ccc(-c4ccc(Cl)c(C(F)(F)F)c4)cc2S3(=O)=O)CC1	5	8	x	4	6	-65	x
CC(C)C(NC(=O)c1c(F)cccc1F)C(=O)NC1CC(C)(C)NC(C)(C)C1 (centres undefined)	1	-8	x	-1	-9	15	x
Cc1ccc(CS(=O)(=O)CC(C)(O)c2ccc(Cl)cc2)cc1 (centres undefined)	-2	10	x	-7	-1	8	x
COc1n[nH]c(C(=O)NCc2ccccc2)c1[N+](=O)[O-]	6	1	23	7	-13	6	x
O=C(COC(=O)CN1C(=O)c2ccccc2C1=O)Nc1ccc(S(=O)(=O)N2CCCC2)cc1	1	38	13	5	6	20	16
O=C(N/N=C/c1ccc(OC(=O)c2cccc(F)c2)cc1)c1cccnc1	13	0	x	24	36	-2	x
O=C1CC(c2ccc3c(c2)OCO3)c2cc3c(cc2N1)OCCO3 (centres undefined)	6	-4	18	-3	-10	25	22
C(=N\Nc1nc2ccccc2[nH]1)/c1ccc2ncccc2c1	31	81*	70*	-10	-25	-398	72*
COc1ccc(N=Nc2nc3ccc(Br)cc3n2C)cc1	x	80*	76*	x	x	64*	72*
O=C(c1ncc[nH]1)c1ccccc1C(=O)N1CCOCC1	-6	-15	6	-8	-11	20	5
COc1ccc(S(=O)(=O)Nc2ccccn2)c(C)c1C	3	-3	-5	0	-11	-272	-2

Source: PubChem
